For the assay, the system named is Sam68 (KHDRBS1). Briefly: compounds binding KHDRBS1 protein – biochemical, small-molecule microarray, 635 nm fluorescence, primary screen (AID 1125).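 Further: score merges 667 nm channel intensity with signal to noise over triplicate slides.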 The settings on record: higher = more signal.
In turn, `CO[C@@H]1COC(=O)[C@@H]2CCCN2C(=O)[C@@H](C)COC(=O)[C@H](COCc2ccccc2)NC(=O)CC=C[C@H]1C` gave a composite z-score of 0.813.

For the molecule `C#CCCCON=C1C[C@@H](O)[C@@H](O)[C@@H]2[C@@H]3C(=O)N([C@@H](C)c4ccccc4)C(=O)[C@@H]3CC[C@H]12`, the composite z-score came to 0.513.

`COCCCNC(=O)[C@@]1(C)c2ccccc2C(=O)N(Cc2ccc(OC(F)(F)F)cc2)[C@H]1c1ccc(CO)cc1`: the composite z-score was -1.22.

`C=COC[C@H]1CN2[C@@H](CC[C@@H](C)[C@@H]2c2ccc(Br)cc2)C(=O)O1` registered a composite z-score of 1.33.

The molecule `CC(CCN1CCCCc2nc(C)c(C)cc21)=NOC(C)CN1CCCc2nc(C)c(C)cc21` (stereo not given) showed a composite z-score of 1.29.

On to `CC(C)=NOCc1ccc(-c2cc(-c3ccccc3)no2)cc1`, for which the composite z-score came to 0.059.

Molecule `CCc1cc2c(nc1CC)CCN(CCC(C)=NOC[C@@H](O)[C@H]1O[C@@H]3OC(C)(C)O[C@@H]3[C@H]1O)C2` came in with a composite z-score of 0.398.

On to `COc1cccc([C@H]2Oc3ccc(OC)cc3C(=NO[C@H](C)c3cn([C@@H]4COC[C@H]4O)nn3)[C@@H]2O)c1`, for which the composite z-score is -0.523.

The molecule `O=C(NN=C1C[C@@H](O)[C@@H](O)[C@@H]2[C@@H]3C(=O)N(c4ccc(F)cc4F)C(=O)[C@@H]3CC[C@@H]12)OCc1ccccc1` had a composite z-score of 0.661.

Molecule `CCOC(=O)[C@H](Cc1ccccc1)NC(=O)CCC1CC(OC(=O)NCc2ccc3c(c2)OCO3)CC2(CCCC(COC(=O)NCc3cccc(C(F)(F)F)c3)O2)O1` (stereo not given in full) came in with a composite z-score of 0.843.

For the molecule `C[C@@H](c1ccccc1)N1C(=O)[C@H]2[C@H]3[C@H](O)C=CC(=O)[C@@H]3CC[C@H]2C1=O`, the composite z-score turned out to be 0.456.

In turn, `Cc1cc2c(c(=O)o1)[C@H](O)[C@H]1O[C@H]1C2=O` yielded a composite z-score of -0.333.

As for `COc1ccc(COC(=O)NN=C2C[C@@H](O)[C@@H](O)[C@@H]3[C@@H]4C(=O)N(c5ccc(F)cc5F)C(=O)[C@@H]4CC[C@@H]23)cc1`, the composite z-score was -0.356.

Molecule `CO[C@@H]1COC(=O)CCC[C@@H](C)[C@H](OC)COC(=O)CCC[C@H]1C` displayed a composite z-score of -0.12.

As to `O=C1C[C@@H](O)[C@@H](O)[C@@H]2[C@@H]3C(=O)N(Cc4ccc5c(c4)OCO5)C(=O)[C@@H]3CC[C@@H]12`, the composite z-score worked out at 0.507.

Take `CC=CC1=C(CO)[C@H](O)[C@H]2O[C@H]2[C@H]1O`: the composite z-score is 0.278.

The molecule `CC(C)[C@H](NC(=O)OC(C)(C)C)[C@@H](O)CC(=O)OC(C)(C)C` yielded a composite z-score of -1.73.

`CO[C@H]1COC(=O)[C@@H]2CCCN2C(=O)CC=C[C@@H](C)[C@H](OC)COC(=O)CC=C[C@@H]1C` gave a composite z-score of 1.28.

Turning to `COC(=O)[C@H](C)NC(=O)CCC1CC(OC(=O)NCCc2ccc(F)cc2)CC2(CCCC(COC(=O)NCCc3ccc(Cl)cc3)O2)O1` (stereo not given in full), the composite z-score turned out to be 1.07.

`CC(C)=CCCC(C)=CCON=C1[C@H]2CCn3c(=O)n(C)c(=O)n3[C@H]2[C@H](O)[C@@H]2O[C@H]12` displayed a composite z-score of 1.27.

`O=C(NN=C1C[C@@H](O)[C@@H](O)[C@@H]2[C@@H]3C(=O)N(c4cccc(Oc5ccccc5)c4)C(=O)[C@@H]3CC[C@@H]12)OCc1ccccc1` had a composite z-score of 0.24.

`CC(=O)OC[C@H]1O[C@H](C#CCCCc2ccccc2)C=C[C@@H]1OC(C)=O`: the composite z-score came to 0.459.

On to `CC(CCN1CCc2nc(-c3ccccc3)c(-c3ccccc3)cc2C1)=NO[C@H](C)c1cn([C@@H]2COC[C@H]2O)nn1`, for which the composite z-score is 1.31.

In turn, `O[C@@H](Cc1ccccc1)[C@H]1C2C=CCCC(c3ccccc3)=C2CN1Cc1cccc(Cl)c1` (stereo not given in full) displayed a composite z-score of 1.31.

With `COc1ccc([Si](C)(C)[C@H]2[C@H](CCO)O[C@@]3(C(=O)N(Cc4cccc(NC(=O)[C@H](C)O)c4)c4ccccc43)[C@@H]2C)cc1`, the composite z-score was determined as 1.27.

For the molecule `O=C1NC(=O)C2C1C=CC(C(O)Cc1ccccc1)N2Nc1ccccn1` (stereo not given), the composite z-score came to 0.322.

The molecule `CC(CCC(=O)OC[C@H]1O[C@H](C#Cc2ccccc2)C=C[C@@H]1Oc1ccc(C)cc1)=NOC[C@@H](O)COCc1ccco1` had a composite z-score of -1.96.

The molecule `CC1CC/C=C\[C@H]2OC34C=CCN(Cn5nnc6ccccc65)C(=O)[C@H]3N(CCO)C(=O)[C@@H]4C2C(=O)O1` (stereo not given in full) came in with a composite z-score of 0.0381.

The molecule `CCOC(=O)CCN1C(=O)[C@H]2[C@H]3[C@H](O)[C@H](O)CC(=NNC(=O)OCc4ccc(OC)cc4)[C@@H]3CC[C@H]2C1=O` returned a composite z-score of 0.427.

On to `CCN1C(=O)[C@H]2[C@H]3[C@H](O)[C@H](O)CC(=NOC(C)CN4CCCCc5nc(C)c(C)cc54)[C@@H]3CC[C@H]2C1=O` (stereo not given in full), for which the composite z-score came to 0.238.

`C#CCCCON=C1C[C@@H](O)[C@@H](O)[C@@H]2[C@@H]3C(=O)N(CCC(=O)OCC)C(=O)[C@@H]3CC[C@@H]12`: the composite z-score was -0.349.

In turn, `CCN1C(=O)[C@H]2[C@H]3[C@H](O)[C@H](O)CC(=NO[C@@H]4O[C@H](CO)[C@@H](O)[C@H](O)[C@H]4O)[C@@H]3CC[C@H]2C1=O` had a composite z-score of -1.5.

`COCC1=C2[C@@H](CCc3ccccc3)OB(O)C[C@@H]2n2c(=O)n(-c3ccccc3)c(=O)n2C1`: the composite z-score is -0.0265.

The molecule `CN1C(=O)C2C=CC(C(O)c3ccc(Br)cc3)N(N(c3ccccc3)c3ccccc3)C2C1=O` (stereo not given) gave a composite z-score of 0.676.

Turning to `CC(CCN1CCCCc2nc(C)c(C)cc21)=NOC(C)CN1CCCCc2nc(C)c(C)cc21` (stereo not given), the composite z-score came out at 1.3.

These data come from PubChem BioAssay.
